# Measurements reported in PubChem BioAssay (Tox21).
# Results filed as inconclusive are left out. A call without a number means that no potency is given here. Active and inactive are the calls of the source. Unless noted, calls follow the shape of the dose curve; as a rule, active = well fitted curve in the direction sought with a large enough effect in the repeat runs; inconclusive = weak or mixed curves; inactive = no such curve, though single readings can be large; an effect the other way counts as inactive or inconclusive.
# Assays:
# [1] = target: Acetylcholinesterase (Homo sapiens) (UniProt P22303); assay: Acetylcholinesterase (AChE) small molecule antagonists: fluorescence cell-based qHTS assay (AID 1347398; calls by dose curve; also: nearly all actives have a fitted effect of over 50% in size; also: potency is read from the fitted curve at half-maximal effect); conditions: Potency: AChE activity
# Summary of the method: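 SH-SY5Y, 2,000 cells/well, attached overnight; cmpd 30 min 37 C; acetylthiocholine/Thiolite Green cocktail 40 min RT; fluorescence Ex/Em 490/520 nm.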
# [2] = target: Acetylcholinesterase (Homo sapiens) (UniProt P22303); assay: Acetylcholinesterase (AChE) small molecule antagonists: enzyme-based qHTS assay with human liver microsomes (AID 1347399; calls by dose curve; also: nearly all actives have a fitted effect of over 60% in size; also: potency is read from the fitted curve at half-maximal effect); conditions: Potency: qHTS inhibition
# Summary of the method: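 Recombinant human AChE (50 mU/mL in the enzyme mix) and human liver microsomes (0.25 mg/mL final) were preincubated with compound and NADPH (0.25 mg/mL final) for 30 min at 37 C. Acetylthiocholine/DTNB was then added; thiocholine was read colorimetrically after 10 min at room temperature.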
# [3] = target: Cytochrome P450 2D6 (Homo sapiens) (UniProt P10635); assay: Cytochrome P450 Family 2 Subfamily D Member 6 (CYP2D6) small molecule antagonists: luciferase reporter qHTS assay (AID 1671196); also: nearly all actives have a fitted effect of over 50% in size; also: potency is read from the fitted curve at half-maximal effect
# Summary of the method: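 Chemicals tested for interference with CYP2D6 activity; proluciferin substrate, NADPH regeneration, 1 h at room temperature, luminescent detection.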
# [4] = target: Cytochrome P450 2C19 (Homo sapiens) (UniProt P33261); assay: Cytochrome P450 Family 2 Subfamily C Member 19 (CYP2C19) small molecule antagonists: luciferase reporter qHTS assay (AID 1671197); also: nearly all actives have a fitted effect of over 65% in size; also: potency is read from the fitted curve at half-maximal effect
# Summary of the method: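 Inhibition of CYP2C19 was scored from loss of luminescence in a P450-Glo proluciferin substrate assay, NADPH-started and run 1 h at 37C, with ketoconazole as positive control.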
# [5] = target: Cytochrome P450 2C9 (Homo sapiens) (UniProt P11712); assay: Cytochrome P450 Family 2 Subfamily C Member 9 (CYP2C9) small molecule antagonists: luciferase reporter qHTS assay (AID 1671198); also: nearly all actives have a fitted effect of over 50% in size; also: potency is read from the fitted curve at half-maximal effect
# Summary of the method: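 P450-Glo proluciferin substrate with CYP2C9 enzyme; 10 min RT preincubation, then NADPH regeneration 1 h at 37C; luciferin detection reagent 20 min RT, luminescence in relative luminescence units.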
# [6] = target: Voltage-gated inwardly rectifying potassium channel KCNH2 (Homo sapiens) (UniProt Q12809); assay: Human Ether-a-go-go-Related Gene (hERG) channel small molecule antagonists: fluorescence cell-based qHTS assay (AID 1671200); also: nearly all actives have a fitted effect of over 50% in size; also: potency is read from the fitted curve at half-maximal effect
# Summary of the method: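 Thallium flux as potassium surrogate: FluxOR II dye loaded 1 h at room temperature into hERG-expressing U2OS cells, then stimulus buffer added after 10 min. Kinetic 480 nm excitation/540 nm emission read, 2 min.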
# [7] = target: Cytochrome P450 3A4 (Homo sapiens) (UniProt P08684); assay: Cytochrome P450 Family 3 Subfamily A Member 4 (CYP3A4) small molecule antagonists: luciferase reporter qHTS assay (AID 1671201); also: nearly all actives have a fitted effect of over 50% in size; also: potency is read from the fitted curve at half-maximal effect
# Summary of the method: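 Recombinant human CYP3A4 converts a proluciferin substrate to luciferin over 1 h at room temperature after NADPH regeneration solution is added (compound preincubated 10 min); detection reagent stops reaction, luminescence read 20 min later as relative units.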
# [8] = target: Acetylcholinesterase (Homo sapiens) (UniProt P22303); assay: Acetylcholinesterase (AChE) small molecule antagonists: enzyme-based qHTS assay (AID 1347397; calls by dose curve; also: nearly all actives have a fitted effect of over 55% in size); conditions: Potency: AChE enzyme activity inhibition
# Summary of the method: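 Colorimetric DTNB read-out of thiocholine released from acetylthiocholine by recombinant human AChE (50 mU/mL as dispensed). Compounds were preincubated 30 min at RT before substrate/DTNB addition, with a 10 min RT reaction.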
# [9] = target: Cytochrome P450 1A2 (Homo sapiens) (UniProt P05177); assay: Cytochrome P450 Family 1 Subfamily A Member 2 (CYP1A2) small molecule antagonists: luciferase reporter qHTS assay (AID 1671199); also: nearly all actives have a fitted effect of over 50% in size; also: potency is read from the fitted curve at half-maximal effect
# Summary of the method: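 Read-out is luminescence from luciferin detection reagent (20 min) proportional to CYP1A2 activity; compounds in DMSO preincubated 10 min with enzyme and proluciferin substrate, then NADPH regeneration solution, 1 h, room temperature.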
# Sequence of Cytochrome P450 2C9 (Homo sapiens) (P11712 whole entry, looked up): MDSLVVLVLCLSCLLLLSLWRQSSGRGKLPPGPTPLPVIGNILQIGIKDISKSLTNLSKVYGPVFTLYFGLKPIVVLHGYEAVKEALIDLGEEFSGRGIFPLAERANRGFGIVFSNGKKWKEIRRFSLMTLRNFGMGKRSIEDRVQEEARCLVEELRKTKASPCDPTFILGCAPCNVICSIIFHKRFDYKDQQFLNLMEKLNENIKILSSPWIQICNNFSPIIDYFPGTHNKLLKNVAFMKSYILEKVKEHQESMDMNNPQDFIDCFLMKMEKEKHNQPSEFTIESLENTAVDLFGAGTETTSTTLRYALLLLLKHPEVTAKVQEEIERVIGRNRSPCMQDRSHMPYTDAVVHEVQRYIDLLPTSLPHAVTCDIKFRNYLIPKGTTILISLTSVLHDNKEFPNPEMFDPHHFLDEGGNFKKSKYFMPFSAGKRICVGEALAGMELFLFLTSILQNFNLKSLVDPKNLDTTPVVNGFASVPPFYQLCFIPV
# Sequence of Cytochrome P450 2C19 (Homo sapiens) (P33261 whole entry, looked up): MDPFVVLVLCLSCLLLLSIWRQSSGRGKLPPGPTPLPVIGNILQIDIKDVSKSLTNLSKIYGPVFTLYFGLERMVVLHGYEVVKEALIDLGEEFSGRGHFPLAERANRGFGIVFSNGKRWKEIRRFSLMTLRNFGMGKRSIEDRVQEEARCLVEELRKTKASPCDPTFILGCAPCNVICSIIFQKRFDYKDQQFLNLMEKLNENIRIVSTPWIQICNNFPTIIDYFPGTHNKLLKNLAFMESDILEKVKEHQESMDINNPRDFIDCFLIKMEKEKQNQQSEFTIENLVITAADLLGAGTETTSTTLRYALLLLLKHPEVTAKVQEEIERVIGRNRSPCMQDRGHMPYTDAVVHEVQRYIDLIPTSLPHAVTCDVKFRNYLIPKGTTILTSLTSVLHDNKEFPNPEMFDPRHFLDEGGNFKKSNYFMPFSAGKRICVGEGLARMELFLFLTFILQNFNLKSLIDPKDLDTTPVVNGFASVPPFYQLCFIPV
# Sequence of Cytochrome P450 1A2 (Homo sapiens) (P05177 whole entry, looked up): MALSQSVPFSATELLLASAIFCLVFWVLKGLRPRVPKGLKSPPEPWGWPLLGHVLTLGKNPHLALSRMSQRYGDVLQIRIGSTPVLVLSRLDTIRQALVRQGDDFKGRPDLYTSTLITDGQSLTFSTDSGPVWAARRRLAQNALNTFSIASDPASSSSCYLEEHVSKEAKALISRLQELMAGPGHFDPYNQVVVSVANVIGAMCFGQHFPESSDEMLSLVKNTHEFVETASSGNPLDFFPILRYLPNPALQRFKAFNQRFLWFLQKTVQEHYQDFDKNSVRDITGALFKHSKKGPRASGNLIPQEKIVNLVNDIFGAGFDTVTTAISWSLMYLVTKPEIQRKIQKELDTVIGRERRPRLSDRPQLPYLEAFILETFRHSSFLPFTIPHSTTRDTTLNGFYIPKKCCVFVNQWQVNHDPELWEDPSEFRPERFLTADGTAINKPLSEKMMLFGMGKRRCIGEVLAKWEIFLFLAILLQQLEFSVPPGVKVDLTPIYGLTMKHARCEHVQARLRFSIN
# Sequence of Cytochrome P450 2D6 (Homo sapiens) (P10635 whole entry, looked up): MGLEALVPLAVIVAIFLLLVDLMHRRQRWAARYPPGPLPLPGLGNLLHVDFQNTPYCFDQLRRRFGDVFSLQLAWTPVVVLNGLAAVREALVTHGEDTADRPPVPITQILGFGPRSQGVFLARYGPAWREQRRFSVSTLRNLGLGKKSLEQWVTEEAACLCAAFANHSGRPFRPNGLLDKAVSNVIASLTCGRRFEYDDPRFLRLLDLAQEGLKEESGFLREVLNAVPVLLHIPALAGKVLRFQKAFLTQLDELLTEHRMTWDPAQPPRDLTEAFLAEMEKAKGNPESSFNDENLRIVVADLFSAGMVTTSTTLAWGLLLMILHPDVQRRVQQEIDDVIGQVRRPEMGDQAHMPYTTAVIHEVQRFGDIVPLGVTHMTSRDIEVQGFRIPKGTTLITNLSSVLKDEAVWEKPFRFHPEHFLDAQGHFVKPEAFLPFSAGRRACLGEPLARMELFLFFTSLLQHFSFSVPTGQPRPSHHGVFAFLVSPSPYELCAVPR
# Sequence of Voltage-gated inwardly rectifying potassium channel KCNH2 (Homo sapiens) (Q12809 whole entry, looked up): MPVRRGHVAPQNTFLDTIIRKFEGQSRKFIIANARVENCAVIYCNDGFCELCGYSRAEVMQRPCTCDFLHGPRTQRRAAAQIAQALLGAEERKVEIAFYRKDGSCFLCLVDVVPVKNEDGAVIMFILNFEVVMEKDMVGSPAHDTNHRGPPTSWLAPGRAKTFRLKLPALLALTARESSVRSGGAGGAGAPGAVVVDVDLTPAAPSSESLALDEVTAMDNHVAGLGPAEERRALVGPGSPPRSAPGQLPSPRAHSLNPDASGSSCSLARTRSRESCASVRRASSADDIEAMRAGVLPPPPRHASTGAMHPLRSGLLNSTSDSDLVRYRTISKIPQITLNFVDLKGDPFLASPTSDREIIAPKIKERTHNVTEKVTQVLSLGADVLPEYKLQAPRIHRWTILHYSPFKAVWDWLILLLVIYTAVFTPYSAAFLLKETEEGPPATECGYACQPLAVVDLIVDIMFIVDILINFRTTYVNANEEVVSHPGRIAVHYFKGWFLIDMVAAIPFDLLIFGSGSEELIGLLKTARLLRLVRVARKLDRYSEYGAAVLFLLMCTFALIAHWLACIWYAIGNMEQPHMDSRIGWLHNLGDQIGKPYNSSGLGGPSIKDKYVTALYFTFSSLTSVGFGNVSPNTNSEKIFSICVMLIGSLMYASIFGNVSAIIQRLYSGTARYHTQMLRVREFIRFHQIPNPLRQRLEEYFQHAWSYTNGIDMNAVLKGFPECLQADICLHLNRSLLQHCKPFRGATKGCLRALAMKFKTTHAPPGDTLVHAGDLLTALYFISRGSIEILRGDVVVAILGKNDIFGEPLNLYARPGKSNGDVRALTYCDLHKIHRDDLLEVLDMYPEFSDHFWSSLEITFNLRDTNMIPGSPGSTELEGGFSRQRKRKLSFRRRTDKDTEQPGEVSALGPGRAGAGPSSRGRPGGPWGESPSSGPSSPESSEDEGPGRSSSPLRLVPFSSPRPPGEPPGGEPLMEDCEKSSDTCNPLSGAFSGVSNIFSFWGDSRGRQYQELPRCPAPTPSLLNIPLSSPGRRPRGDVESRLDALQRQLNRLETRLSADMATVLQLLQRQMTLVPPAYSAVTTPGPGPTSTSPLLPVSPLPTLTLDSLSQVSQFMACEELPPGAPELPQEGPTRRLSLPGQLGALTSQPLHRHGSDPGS
# Sequence of Cytochrome P450 3A4 (Homo sapiens) (P08684 whole entry, looked up): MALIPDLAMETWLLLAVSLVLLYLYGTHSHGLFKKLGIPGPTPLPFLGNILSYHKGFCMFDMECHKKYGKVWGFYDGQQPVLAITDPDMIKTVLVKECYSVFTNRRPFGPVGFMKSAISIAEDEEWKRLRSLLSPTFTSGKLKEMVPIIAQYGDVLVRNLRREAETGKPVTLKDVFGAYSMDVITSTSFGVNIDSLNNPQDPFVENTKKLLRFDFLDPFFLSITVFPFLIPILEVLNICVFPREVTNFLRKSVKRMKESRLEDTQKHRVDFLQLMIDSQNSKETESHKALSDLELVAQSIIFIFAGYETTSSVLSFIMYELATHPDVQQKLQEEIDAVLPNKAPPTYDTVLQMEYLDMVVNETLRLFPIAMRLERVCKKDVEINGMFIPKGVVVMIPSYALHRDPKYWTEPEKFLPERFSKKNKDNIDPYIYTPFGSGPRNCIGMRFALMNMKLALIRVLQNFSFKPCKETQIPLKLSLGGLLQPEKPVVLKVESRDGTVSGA
# Sequence of Acetylcholinesterase (Homo sapiens) (P22303 whole entry, looked up): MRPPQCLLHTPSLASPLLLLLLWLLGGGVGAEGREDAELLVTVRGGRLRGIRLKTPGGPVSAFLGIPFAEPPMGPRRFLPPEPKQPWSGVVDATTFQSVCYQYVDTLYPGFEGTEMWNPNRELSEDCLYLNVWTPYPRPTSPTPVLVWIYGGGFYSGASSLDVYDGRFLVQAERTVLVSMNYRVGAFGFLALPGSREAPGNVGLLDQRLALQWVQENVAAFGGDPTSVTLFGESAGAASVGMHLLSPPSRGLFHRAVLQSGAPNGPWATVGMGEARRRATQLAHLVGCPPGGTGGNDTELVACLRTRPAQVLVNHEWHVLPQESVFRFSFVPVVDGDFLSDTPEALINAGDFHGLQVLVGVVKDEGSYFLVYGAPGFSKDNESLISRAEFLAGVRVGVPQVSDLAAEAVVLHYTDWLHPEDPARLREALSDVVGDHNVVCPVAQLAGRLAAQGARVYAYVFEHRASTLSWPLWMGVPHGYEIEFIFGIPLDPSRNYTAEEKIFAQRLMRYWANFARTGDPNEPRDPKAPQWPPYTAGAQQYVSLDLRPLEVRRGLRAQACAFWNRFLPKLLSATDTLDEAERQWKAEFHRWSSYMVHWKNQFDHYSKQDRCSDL
Structure (SMILES),Potency [1],Potency [2],Potency [3],Potency [4],Potency [5],Potency [6],Potency [7],Potency [8],Potency [9]
N#CCNCC#N,inactive,inactive,inactive,inactive,inactive,inactive,inactive,–,–
NC(=O)c1cc([N+](=O)[O-])cc([N+](=O)[O-])c1,inactive,inactive,inactive,inactive,inactive,inactive,inactive,–,–
CC(C(=O)c1ccccc1)N(C)C (stereo not given),inactive,inactive,–,4.9 µM (active),–,inactive,–,inactive,–
CC1CCC(=O)O1 (stereo not given),inactive,inactive,inactive,inactive,inactive,inactive,inactive,–,–
ClC(Br)Br,inactive,inactive,–,–,inactive,inactive,inactive,–,inactive
COP(N)(=S)Oc1ccccc1C(=O)OC(C)C (stereo not given),inactive,2.83 µM (active),31.7 µM (active),0.178 µM (active),–,inactive,2 µM (active),–,–
COc1ccc(C(=O)N2CCCC2=O)cc1,–,–,–,–,–,inactive,–,–,–
ClCC(Cl)Cl,–,inactive,–,inactive,inactive,inactive,inactive,–,–
CCOC(=O)N(C)C(=O)CSP(=S)(OCC)OCC,inactive,inactive,–,0.126 µM (active),0.71 µM (active),inactive,2.24 µM (active),–,3.17 µM (active)
O=C(CCN1CC1)OCC(CO)(COC(=O)CCN1CC1)COC(=O)CCN1CC1,inactive,inactive,–,inactive,inactive,inactive,inactive,–,–
COC(=O)c1c(C(F)F)nc(C(F)(F)F)c(C2=NCCS2)c1CC(C)C,inactive,inactive,–,5.03 µM (active),35.6 µM (active),inactive,2 µM (active),–,0.356 µM (active)
CNC(=O)O/N=C(\C)SC,1.26 µM (active),17.8 µM (active),–,–,inactive,inactive,inactive,–,inactive
CCCCOP(=O)(O)OCCCC,inactive,inactive,–,56.4 µM (active),–,inactive,inactive,–,inactive
CC1(C)CON(Cc2ccccc2Cl)C1=O,inactive,inactive,inactive,10 µM (active),–,inactive,inactive,–,–
CC(C)CC(N(C)C)C1(c2ccc(Cl)cc2)CCC1 (stereo not given),–,–,–,9.77 µM (active),inactive,–,–,–,inactive
CCOP(=S)(OCC)Oc1cc(-c2ccccc2)on1,44.8 µM (active),3.17 µM (active),35.6 µM (active),1.59 µM (active),–,inactive,1.26 µM (active),–,3.17 µM (active)

Structure (SMILES),Potency [1],Potency [2],Potency [3],Potency [4],Potency [5],Potency [6],Potency [7],Potency [8],Potency [9]
C#C[C@]1(O)C=C[C@H]2[C@@H]3CCC4=CC(=O)CC[C@@H]4[C@H]3CC[C@@]21CC,–,inactive,–,2.75 µM (active),–,inactive,–,–,inactive
CNC(=O)N(C)c1nc2ccccc2s1,inactive,inactive,–,39.9 µM (active),39.9 µM (active),inactive,–,–,2.52 µM (active)
CSc1ccc(C(=O)C(C)(C)N2CCOCC2)cc1,inactive,inactive,–,1.12 µM (active),–,–,2 µM (active),–,–
C[C@]12CC[C@H]3[C@@H](CC=C4C[C@@H](O)CC[C@@]43C)[C@@H]1CC[C@@H]2O,–,–,–,–,–,inactive,–,–,–
O=C(CCCN1CCC(n2c(=O)[nH]c3ccccc32)CC1)c1ccc(F)cc1,inactive,inactive,8.71 µM (active),inactive,–,1.51 µM (active),inactive,–,inactive
COc1cccc2c1cc([N+](=O)[O-])c1c(C(=O)O)cc3c(c12)OCO3,inactive,inactive,–,79.6 µM (active),28.3 µM (active),inactive,22.4 µM (active),–,39.9 µM (active)
O=P(O)(Oc1ccccc1)Oc1ccccc1,inactive,inactive,inactive,–,39.9 µM (active),inactive,inactive,–,inactive
OC(c1ccccc1)(c1ccccc1)C1CCNCC1,inactive,inactive,12.3 µM (active),4.36 µM (active),inactive,–,inactive,–,–
CCOP(=O)(OCC)OP(=O)(OCC)OCC,inactive,inactive,–,–,inactive,inactive,inactive,–,inactive
CCCCCCI,inactive,inactive,inactive,inactive,inactive,inactive,inactive,–,–
COc1cc(OC)nc(Oc2cccc(Oc3nc(OC)cc(OC)n3)c2C(=O)O)n1,inactive,inactive,inactive,inactive,–,inactive,inactive,–,–
CC(C(O)c1ccccc1)N(C)C/C=C/c1ccccc1 (stereo not given),inactive,inactive,0.0871 µM (active),–,–,10.7 µM (active),inactive,–,–
NC(=S)C(N)=S,inactive,inactive,71 µM (active),–,79.6 µM (active),inactive,–,–,–
CCCCCCBr,–,–,–,–,–,inactive,–,–,–
CCC(C)n1c(=O)[nH]c(C)c(Br)c1=O (stereo not given),inactive,inactive,inactive,39.9 µM (active),–,inactive,inactive,–,–
N#CC(CCc1ccc(Cl)cc1)(Cn1cncn1)c1ccccc1 (stereo not given),inactive,inactive,–,0.2 µM (active),–,21.9 µM (active),0.0633 µM (active),–,–
